This excerpt belongs to a sample that is enriched for hits.
HEK293 tox: cytotoxicity counter-screen for GLP-1 receptor inverse agonists; HEK293 cAMP-luciferase reporter cells, luminescence, 24 h; Potency, µM (series often up to 38.3 µM), inactives show at the top dose activity change, negative = inhibition, actives largely listed as inhibitors; hit rate 0.13% among 410,000;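 also: loss of luciferase light is scored as toxicity; potency is read from the fitted curve at half-maximal effect; % is scaled to controls: 0 for no effect and ±100 for the full control effect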
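A 23 nL compound transfer followed 12 hours of cell culture at 37 deg C; exposure then lasted 24 hr. Luciferase assay detection reagent was dispensed and plates read for luminescence after a 12 min room-temperature wait.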
PTHR1 agonist: agonists of human PTHR1 parathyroid hormone receptor. HEK293 GP2 PTHR1 cells, GloSensor cAMP luminescence, 1 h. hit rate 0.075% among 410,000. Potency, µM (doses to about 115 µM), for inactives: at the top dose activation, most hits filed as activators. Q03431. AID 743266; also: potency is read from the fitted curve at half-maximal effect; nearly all actives have a fitted effect of over 55% in size
Target sequence (Q03431 whole entry, looked up): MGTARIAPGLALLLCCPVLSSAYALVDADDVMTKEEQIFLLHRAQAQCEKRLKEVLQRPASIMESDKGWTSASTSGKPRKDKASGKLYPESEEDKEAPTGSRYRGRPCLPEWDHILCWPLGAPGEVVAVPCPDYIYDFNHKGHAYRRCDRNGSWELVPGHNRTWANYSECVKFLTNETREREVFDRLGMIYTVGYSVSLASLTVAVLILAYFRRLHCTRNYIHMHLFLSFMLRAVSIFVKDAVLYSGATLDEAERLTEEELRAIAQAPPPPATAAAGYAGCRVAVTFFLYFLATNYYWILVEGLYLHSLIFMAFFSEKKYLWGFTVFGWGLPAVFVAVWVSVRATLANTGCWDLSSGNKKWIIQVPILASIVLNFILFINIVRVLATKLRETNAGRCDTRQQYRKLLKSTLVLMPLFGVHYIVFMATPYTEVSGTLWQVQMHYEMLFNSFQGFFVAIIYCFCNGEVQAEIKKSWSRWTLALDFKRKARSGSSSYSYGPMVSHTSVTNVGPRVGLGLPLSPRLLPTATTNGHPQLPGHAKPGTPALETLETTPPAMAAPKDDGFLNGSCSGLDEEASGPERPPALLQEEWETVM
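HEK-293-derived GP2 cells expressing PTHR1 and a GloSensor cAMP reporter, 3,000/well, plated overnight, given luciferin plus IBMX (each 0.5 mM as added) for 1 h at 37 °C, then compound for 1 h at 37 °C. Luminescence was read after 15 min at room temperature.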
RXFP1 ag: activates the human relaxin receptor RXFP1 | hit rate 0.3% among 370,000 | Potency, µM (highest dose often 57.5 µM), without a hit: at the highest dose activation, usual class: activators | AID 2676 | Q9HBX9 | HEK293T-RXFP1 cAMP TR-FRET, 30 min; response scale: percent of porcine relaxin response, buffer zero; also: potency is read from the fitted curve at half-maximal effect; % is scaled to controls: 0 for no effect and ±100 for the full control effect; nearly all actives have a fitted effect of over 60% in size
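HEK293 cells stably expressing RXFP1, treated 30 min at 37C with compounds plus PDE4 inhibitor Ro 20174; cAMP measured by HTRF TR-FRET. Normalized to buffer and 29 nM porcine relaxin; EC50 by Hill fit.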
NPSR antag: antagonists of human neuropeptide S receptor cAMP signaling; CHO-NPSR cells, cAMP TR-FRET, antagonist mode; Potency, µM (doses to about 38.3 µM), for inactives: top-dose activity change, negative = inhibition, most hits filed as inhibitors; AID 1461; hit rate 1% among 220,000; Q6W5P4; also: potency is read from the fitted curve at half-maximal effect; % is scaled to controls: 0 for no effect and ±100 for the full control effect; nearly all actives have a fitted effect of over 50% in size
RXFP1 antagonist: antagonists of human relaxin receptor RXFP1 | hit rate 0.59% among 350,000 | activity change, negative = inhibition, % at 57.5 µM | AID 1259400 | Q9HBX9 | HEK293-RXFP1, relaxin-stimulated cAMP HTRF, 30 min; active compounds read low;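 active = activity change of -60% or lower, but not beyond a set lower limit; inconclusive = change between -60% and -40%, or beyond the set limit; inactive = change above -40%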; also: % is scaled to controls: 0 for no effect and ±100 for the full control effect
TSHR antagonist: human thyrotropin receptor antagonism; P16473; TSHR-expressing cells, TSH-stimulated cAMP HTRF, 2 h; active compounds read low; activity change, negative = inhibition, % at 11.5 µM; hit rate 0.2% among 330,000;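 active = activity change below a set negative limit, meaning inhibition stronger than a set level, cut at about -70% in these data; inconclusive = activity change between two set negative limits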; also: % is scaled to controls: 0 for no effect and ±100 for the full control effect
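Freshly harvested TSHR cells receive pin-tooled compound, then EC80 TSH at 4nM final. After 2 hours at 37 deg C, antibody in lysis buffer and cAMP-d2 are added; 30 minutes at ambient temperature precede the HTRF read.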
The depositor's hits bear a star; [ ] = another dose, or the depositor's remark. Unless noted, calls follow the shape of the dose curve; as a rule, active = well fitted curve in the direction sought with a large enough effect; inconclusive = small, poorly fitted or top-dose-only effect, or another doubt; inactive = no such curve, though single readings can be large; an effect the other way counts as inactive or inconclusive.

How did CC(=O)N1CCC(=NNC(=O)c2cc3ccccc3cc2O)CC1 do in these assays?
HEK293 tox: 7%; PTHR1 agonist: inactive; RXFP1 ag: 0%; RXFP1 antagonist: -93*; TSHR antagonist: -1

What do the screens show for `Cc1cccc(NC(=O)CSc2nc(C)c(CC(=O)c3ccc(Br)cc3)c(C)c2C#N)c1C`?
HEK293 tox: 9%; PTHR1 agonist: inactive; RXFP1 ag: inconclusive; NPSR antag: 6.3µM*; RXFP1 antagonist: 8; TSHR antagonist: 8

How did NNC(=O)CSc1cccc2cccnc12 do in these assays?
HEK293 tox: 4%; PTHR1 agonist: -9%; RXFP1 ag: 2%; NPSR antag: 9%; RXFP1 antagonist: -11; TSHR antagonist: -4

Results for O=C1OCCN1N1CCOC1=O ?
HEK293 tox: 6%; PTHR1 agonist: -4%; RXFP1 antagonist: -7

What do the screens show for `CCOc1cc(/C=C2\C(=O)N(c3nc(-c4ccc(Br)cc4)cs3)N=C2c2ccccc2)ccc1O`?
HEK293 tox: inconclusive; PTHR1 agonist: inactive; RXFP1 ag: 2%; NPSR antag: 10µM*; RXFP1 antagonist: inconclusive; TSHR antagonist: -10

How did O=C(/C=C/c1ccco1)NC(=S)Nc1ccc(O)c(-c2nc3ccccc3s2)c1 do in these assays?
HEK293 tox: -9%; PTHR1 agonist: -4%; RXFP1 ag: -1%; NPSR antag: 1µM*; RXFP1 antagonist: 11; TSHR antagonist: 17

What do the screens show for `CCc1ccc(N2CCn3c2nc2c3c(=O)n(CCc3ccccc3)c(=O)n2C)cc1`?
HEK293 tox: 6%; PTHR1 agonist: 50µM*; RXFP1 ag: 0%; RXFP1 antagonist: 18

What do the screens show for `CCCc1cc(C(=O)NC2CCCCC2)no1`?
HEK293 tox: -2%; PTHR1 agonist: -13%; RXFP1 ag: 3%; NPSR antag: -16%[46.1 µM]; RXFP1 antagonist: 8; TSHR antagonist: 7

What do the screens show for `CC(C)OC(=O)CNc1n[nH]c(=S)[nH]c1=O`?
HEK293 tox: -15%; PTHR1 agonist: -16%; RXFP1 ag: 5µM*; NPSR antag: inconclusive; RXFP1 antagonist: -39; TSHR antagonist: -2

Results for Cc1onc(-c2c(Cl)cccc2Cl)c1C(=O)Cl ?
RXFP1 antagonist: -3

How did Cc1ccc(Cl)cc1NC(=O)CN1C=NS(=O)(=O)c2ccccc21 do in these assays?
HEK293 tox: 1%; PTHR1 agonist: inactive; RXFP1 ag: 1%; RXFP1 antagonist: 0

How did CC(C(=O)Nc1ccc(OC(F)(F)F)cc1)N1Cc2ccccc2C1=O (stereo not drawn) do in these assays?
HEK293 tox: 12%; PTHR1 agonist: 50µM*; RXFP1 ag: -1%; RXFP1 antagonist: inconclusive

What do the screens show for `Nc1nonc1C(=O)NCCN=Cc1cc(Cc2ccccc2)cc(Br)c1O`?
HEK293 tox: inconclusive; PTHR1 agonist: -23%; RXFP1 ag: 2%; NPSR antag: inconclusive; RXFP1 antagonist: -73*; TSHR antagonist: -7

Results for N#C/C(=C/c1ccc(N2CCCCCC2)o1)c1ccc(F)cc1 ?
HEK293 tox: inconclusive; PTHR1 agonist: -26%; RXFP1 antagonist: -24

Results for C1CCC(C(CC2CCCCN2)C2CCCCC2)CC1 (stereo not drawn) ?
HEK293 tox: -2%; PTHR1 agonist: inactive; RXFP1 ag: 1%; NPSR antag: 13µM*; RXFP1 antagonist: -26; TSHR antagonist: -8

Results for Cc1ccc(Cl)cc1-n1ncc2c(NCCc3ccccc3)ncnc21 ?
HEK293 tox: -3%; PTHR1 agonist: -42%; RXFP1 ag: 0%; RXFP1 antagonist: -28

How did CCC(C(=O)NC1CC1)n1nc(C)c2c(C)n(-c3ccc(C)cc3)nc2c1=O (stereo not drawn) do in these assays?
HEK293 tox: -4%; PTHR1 agonist: -25%; RXFP1 ag: 2%; RXFP1 antagonist: inconclusive; TSHR antagonist: -7
